# The full data set covers some 7,900 targets. This sample favours those with a hit. About 0.6% of all pairs of compound and target were hits. Unmarked numbers belong to inactive results.
# Columns and labels:
# Experiment in all cases: log2 fold change, soluble protein after heating vs DMSO (PISA); higher = thermal stabilisation; K562 cells, 10 uM, 30 min; active = over 0.2 and 3.5 SD of the protein, either way, in both replicates (recomputed)
# [1] = compound: CS(=O)(=O)c1ccc(-c2cnc(N)c(C(=O)Nc3ccccc3)n2)cc1
# In short: (§1)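 K562 cells (2×10^6 cells/mL) were treated with 10 μM compound for 30 min, and aliquots were heated for 3 min over 48°C-58°C. Pooled aliquots were extracted in PBS with 0.5% NP-40 at 4°C, and the supernatant after 21,000xg for 90 min was measured by TMTpro 16plex LC-MS/MS with channel sums equalised. Reported thermal stability, relative to control samples and from duplicates, is a log2 fold change.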
# [2] = compound: C[C@@H](Oc1cc(-c2cnn(C3CCNCC3)c2)cnc1N)c1c(Cl)ccc(F)c1Cl [crizotinib]
# In short: as §1
# [3] = compound: C[C@@H]1COCCN1C2=NC(=NC(=C2)C3(CC3)S(=O)(=O)C)C4=C5C=CNC5=CC=C4
# In short: as §1
# [4] = compound: C[C@H](C1=CC=C(C=C1)C(=O)NC2=C3C=CNC3=NC=C2)N
# In short: as §1
# [5] = compound: C[C@H](Nc1ncnc2nc[nH]c12)c1cc2cccc(Cl)c2c(=O)n1-c1ccccc1 [duvelisib]
# In short: as §1
# [6] = compound: Cc1cc(Nc2cc(CN3CCOCC3)c3nc(C)c(Cc4ccc(Cl)cc4F)n3n2)n[nH]1 [gandotinib]
# In short: as §1
# [7] = compound: Cc1cc(Nc2cc(N3CCN(C)CC3)nc(Sc3ccc(NC(=O)C4CC4)cc3)n2)n[nH]1 [tozasertib]
# In short: as §1
# [8] = compound: Cc1cc(SCc2sc(-c3ccc(C(F)(F)F)cc3)nc2C)ccc1OCC(=O)O
# In short: as §1
# [9] = compound: Cc1ccc(-n2nc(C(C)(C)C)cc2NC(=O)Nc2ccc(OCCN3CCOCC3)c3ccccc23)cc1 [doramapimod]
# In short: as §1
# [10] = compound: Cc1ccc(C(=O)N(CCCN)[C@@H](c2nc3cc(Cl)ccc3c(=O)n2Cc2ccccc2)C(C)C)cc1 [ispinesib]
# In short: as §1
# UniProt P50225, sequence (P50225 whole entry, looked up): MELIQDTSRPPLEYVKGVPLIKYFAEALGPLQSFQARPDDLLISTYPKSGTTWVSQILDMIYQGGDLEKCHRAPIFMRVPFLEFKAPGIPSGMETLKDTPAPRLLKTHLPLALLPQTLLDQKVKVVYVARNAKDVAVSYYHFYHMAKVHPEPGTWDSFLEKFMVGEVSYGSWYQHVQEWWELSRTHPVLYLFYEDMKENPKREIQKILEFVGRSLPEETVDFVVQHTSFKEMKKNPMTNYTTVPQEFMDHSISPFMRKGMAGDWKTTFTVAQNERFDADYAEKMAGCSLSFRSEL
# UniProt Q9BTW9, sequence (Q9BTW9 whole entry, looked up): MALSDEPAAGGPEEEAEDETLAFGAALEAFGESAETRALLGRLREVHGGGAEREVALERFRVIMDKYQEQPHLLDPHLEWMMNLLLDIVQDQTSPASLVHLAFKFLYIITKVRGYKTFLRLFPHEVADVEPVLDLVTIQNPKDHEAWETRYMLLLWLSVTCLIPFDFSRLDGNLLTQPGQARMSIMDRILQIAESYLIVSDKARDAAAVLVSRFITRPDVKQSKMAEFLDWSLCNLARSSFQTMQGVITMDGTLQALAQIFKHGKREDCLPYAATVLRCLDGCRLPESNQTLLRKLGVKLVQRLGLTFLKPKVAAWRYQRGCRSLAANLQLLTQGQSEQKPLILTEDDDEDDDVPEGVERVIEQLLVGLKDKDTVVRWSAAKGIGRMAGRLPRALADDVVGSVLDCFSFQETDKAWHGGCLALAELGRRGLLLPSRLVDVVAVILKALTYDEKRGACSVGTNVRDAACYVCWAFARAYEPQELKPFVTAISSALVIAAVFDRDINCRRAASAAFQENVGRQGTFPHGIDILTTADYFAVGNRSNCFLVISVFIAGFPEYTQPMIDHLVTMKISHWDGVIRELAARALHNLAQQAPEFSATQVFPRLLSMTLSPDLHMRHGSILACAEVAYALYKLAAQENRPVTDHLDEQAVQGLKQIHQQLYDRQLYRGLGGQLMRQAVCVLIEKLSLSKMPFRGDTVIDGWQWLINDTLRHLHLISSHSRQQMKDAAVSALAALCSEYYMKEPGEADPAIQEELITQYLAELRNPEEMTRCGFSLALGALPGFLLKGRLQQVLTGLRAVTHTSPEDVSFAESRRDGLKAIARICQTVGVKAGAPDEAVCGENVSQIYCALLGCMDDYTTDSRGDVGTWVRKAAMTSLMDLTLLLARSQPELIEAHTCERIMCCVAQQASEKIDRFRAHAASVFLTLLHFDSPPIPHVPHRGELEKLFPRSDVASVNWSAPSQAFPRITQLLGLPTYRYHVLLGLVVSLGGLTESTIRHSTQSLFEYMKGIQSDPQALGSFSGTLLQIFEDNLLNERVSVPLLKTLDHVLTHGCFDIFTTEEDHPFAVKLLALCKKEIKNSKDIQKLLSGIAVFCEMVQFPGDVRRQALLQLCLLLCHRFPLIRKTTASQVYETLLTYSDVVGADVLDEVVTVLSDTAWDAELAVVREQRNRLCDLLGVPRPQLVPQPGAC
# UniProt P51571, sequence (P51571 whole entry, looked up): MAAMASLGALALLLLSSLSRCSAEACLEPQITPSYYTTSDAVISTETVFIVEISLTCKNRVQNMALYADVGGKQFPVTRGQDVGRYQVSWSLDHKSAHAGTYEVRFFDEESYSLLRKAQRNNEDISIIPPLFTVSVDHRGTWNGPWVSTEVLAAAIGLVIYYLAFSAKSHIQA
# UniProt P42226, sequence (P42226 whole entry, looked up): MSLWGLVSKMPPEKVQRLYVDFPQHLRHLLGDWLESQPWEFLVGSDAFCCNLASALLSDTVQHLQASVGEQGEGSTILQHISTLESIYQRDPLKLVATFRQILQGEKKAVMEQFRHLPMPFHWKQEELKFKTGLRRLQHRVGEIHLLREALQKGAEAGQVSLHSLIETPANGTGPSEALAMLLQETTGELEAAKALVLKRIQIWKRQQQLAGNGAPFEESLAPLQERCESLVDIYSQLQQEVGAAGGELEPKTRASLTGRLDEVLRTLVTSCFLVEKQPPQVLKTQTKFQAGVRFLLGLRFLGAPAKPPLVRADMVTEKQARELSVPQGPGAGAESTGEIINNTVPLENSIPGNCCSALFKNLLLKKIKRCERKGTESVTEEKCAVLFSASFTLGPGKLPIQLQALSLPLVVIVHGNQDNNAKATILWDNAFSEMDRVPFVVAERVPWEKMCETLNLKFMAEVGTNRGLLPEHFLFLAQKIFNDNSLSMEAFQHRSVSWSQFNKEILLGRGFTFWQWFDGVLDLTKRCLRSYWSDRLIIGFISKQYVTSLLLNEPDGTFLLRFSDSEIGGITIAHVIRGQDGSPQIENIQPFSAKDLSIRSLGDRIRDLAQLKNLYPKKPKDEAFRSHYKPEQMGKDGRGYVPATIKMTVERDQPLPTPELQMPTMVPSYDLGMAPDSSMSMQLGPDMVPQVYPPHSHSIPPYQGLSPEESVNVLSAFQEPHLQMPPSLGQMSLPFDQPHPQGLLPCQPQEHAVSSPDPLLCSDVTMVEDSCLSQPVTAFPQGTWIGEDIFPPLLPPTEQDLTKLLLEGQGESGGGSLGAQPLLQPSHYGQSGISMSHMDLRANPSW
# UniProt Q8NBW4, sequence (Q8NBW4 whole entry, looked up): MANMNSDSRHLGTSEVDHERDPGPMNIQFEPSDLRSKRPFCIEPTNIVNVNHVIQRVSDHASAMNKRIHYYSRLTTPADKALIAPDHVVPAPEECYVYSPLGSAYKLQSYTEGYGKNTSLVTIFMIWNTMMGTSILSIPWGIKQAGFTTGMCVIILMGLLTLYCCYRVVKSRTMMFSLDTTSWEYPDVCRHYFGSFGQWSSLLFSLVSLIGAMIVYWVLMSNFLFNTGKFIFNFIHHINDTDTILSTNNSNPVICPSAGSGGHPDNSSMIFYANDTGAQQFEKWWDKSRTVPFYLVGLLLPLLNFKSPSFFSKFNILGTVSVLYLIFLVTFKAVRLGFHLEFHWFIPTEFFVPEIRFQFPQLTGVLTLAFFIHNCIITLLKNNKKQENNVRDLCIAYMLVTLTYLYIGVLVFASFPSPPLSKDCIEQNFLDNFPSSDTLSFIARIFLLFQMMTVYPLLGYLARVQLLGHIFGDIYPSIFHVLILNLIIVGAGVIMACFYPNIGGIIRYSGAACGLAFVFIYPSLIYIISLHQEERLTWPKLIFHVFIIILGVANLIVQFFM
# UniProt P51532, sequence (P51532 whole entry, looked up): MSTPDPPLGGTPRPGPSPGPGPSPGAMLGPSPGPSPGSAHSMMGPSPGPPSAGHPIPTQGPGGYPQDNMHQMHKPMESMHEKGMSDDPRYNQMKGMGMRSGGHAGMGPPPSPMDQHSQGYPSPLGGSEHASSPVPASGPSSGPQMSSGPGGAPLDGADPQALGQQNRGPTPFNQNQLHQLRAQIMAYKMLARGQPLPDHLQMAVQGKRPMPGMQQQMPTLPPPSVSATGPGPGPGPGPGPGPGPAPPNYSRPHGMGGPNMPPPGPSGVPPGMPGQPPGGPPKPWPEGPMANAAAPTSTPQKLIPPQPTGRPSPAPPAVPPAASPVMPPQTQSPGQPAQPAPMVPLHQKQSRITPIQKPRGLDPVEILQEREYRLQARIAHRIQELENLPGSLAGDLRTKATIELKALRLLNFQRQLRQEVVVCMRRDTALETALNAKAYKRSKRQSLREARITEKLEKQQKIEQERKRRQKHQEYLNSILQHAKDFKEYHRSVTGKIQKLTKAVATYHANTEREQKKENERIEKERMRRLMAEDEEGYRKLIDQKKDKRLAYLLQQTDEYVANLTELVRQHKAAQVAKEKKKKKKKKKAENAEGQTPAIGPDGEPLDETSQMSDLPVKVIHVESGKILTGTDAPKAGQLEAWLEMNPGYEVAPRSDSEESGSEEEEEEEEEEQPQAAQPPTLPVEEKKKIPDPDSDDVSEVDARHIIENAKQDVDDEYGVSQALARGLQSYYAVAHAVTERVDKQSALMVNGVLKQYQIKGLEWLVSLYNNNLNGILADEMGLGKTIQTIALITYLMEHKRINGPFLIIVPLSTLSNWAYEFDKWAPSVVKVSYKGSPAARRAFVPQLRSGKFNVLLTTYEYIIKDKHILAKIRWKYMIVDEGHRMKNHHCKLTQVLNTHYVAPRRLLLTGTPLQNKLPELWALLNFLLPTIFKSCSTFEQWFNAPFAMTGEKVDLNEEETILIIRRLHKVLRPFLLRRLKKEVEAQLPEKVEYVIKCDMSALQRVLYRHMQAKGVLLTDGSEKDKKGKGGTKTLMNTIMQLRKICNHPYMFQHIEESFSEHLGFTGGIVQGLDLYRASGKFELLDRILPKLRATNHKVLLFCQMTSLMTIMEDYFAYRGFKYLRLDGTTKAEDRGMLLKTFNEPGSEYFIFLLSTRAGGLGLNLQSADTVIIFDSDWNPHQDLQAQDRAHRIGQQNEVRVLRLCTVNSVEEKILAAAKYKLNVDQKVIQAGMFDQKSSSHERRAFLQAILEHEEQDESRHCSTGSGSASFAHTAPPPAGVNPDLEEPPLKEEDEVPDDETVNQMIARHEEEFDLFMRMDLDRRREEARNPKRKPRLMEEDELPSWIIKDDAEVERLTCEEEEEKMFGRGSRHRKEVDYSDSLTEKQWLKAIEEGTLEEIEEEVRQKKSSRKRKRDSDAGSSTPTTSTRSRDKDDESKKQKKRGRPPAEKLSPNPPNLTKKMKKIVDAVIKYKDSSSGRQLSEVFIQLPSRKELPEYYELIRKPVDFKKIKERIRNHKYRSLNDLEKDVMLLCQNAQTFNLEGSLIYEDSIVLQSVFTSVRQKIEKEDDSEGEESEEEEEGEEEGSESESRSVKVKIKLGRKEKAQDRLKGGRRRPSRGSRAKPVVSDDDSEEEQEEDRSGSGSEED
# UniProt O95926, sequence (O95926 whole entry, looked up): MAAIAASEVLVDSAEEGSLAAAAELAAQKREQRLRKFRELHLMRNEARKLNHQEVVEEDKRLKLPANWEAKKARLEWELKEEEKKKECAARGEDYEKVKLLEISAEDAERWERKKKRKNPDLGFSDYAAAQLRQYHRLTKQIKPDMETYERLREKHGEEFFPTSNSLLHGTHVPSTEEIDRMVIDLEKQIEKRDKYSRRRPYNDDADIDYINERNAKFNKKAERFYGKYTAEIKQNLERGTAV
Target,log2 fold change [1],log2 fold change [2],log2 fold change [3],log2 fold change [4],log2 fold change [5],log2 fold change [6],log2 fold change [7],log2 fold change [8],log2 fold change [9],log2 fold change [10]
SURF1 (UniProt Q15526),-0.001,-0.008,0.043,-0.013,0,-0.066,0.016,0.032,0.01,-0.181
SLIRP (UniProt Q9GZT3),-0.046,-0.267,-0.202,0.058,0.029,0.162,-0.075,0.146,-0.045,-0.149
SNX3 (UniProt O60493),-0.035,-0.106,0.062,0.048,-0.385 (active),-0.164,-0.023,0.085,0.04,-0.141
STAT6 (UniProt P42226),-0.083,-0.037,0.028,-0.011,-0.132,-0.269,0.171,-0.123,0.043,-0.033
SP3 (UniProt Q02447),-0.005,0.013,-0.071,0.123,0.031,0.086,0.032,0,0.089,-0.046
SNX2 isoform 2 (UniProt O60749),0.135,-0.145,0.071,0.108,0.015,,,-0.029,0.17,
TGFBRAP1 (UniProt Q8WUH2),-0.081,-0.367,0.051,0.067,-0.088,-0.142,0.051,0.087,0,-0.221
SUPT16H (UniProt Q9Y5B9),0.138,-0.062,0.251,-0.093,0.084,-0.024,0.234,0.248,-0.047,0.028
SLC38A9 (UniProt Q8NBW4),0.165,-0.201,0.052,0.003,0.081,-0.018,0.001,-0.058,0.067,-0.474 (active)
SLC38A2 (UniProt Q96QD8),0.031,0.028,0.075,-0.075,0.068,,-0.009,0,-0.03,-0.049
TBCD (UniProt Q9BTW9),-0.069,0.001,0.061,-0.034,0.058,-0.104,0.041,0.009,0.004,-0.032
SYF2 (UniProt O95926),-0.147,0.206,-0.031,0.157,-0.039,0.11,-0.113,-0.078,0.022,-0.079
TAF9 (UniProt Q16594),-0.029,0.043,0.007,0.116,0.009,-0.047,-0.034,-0.131,-0.019,-0.007
SLC35B4 (UniProt Q969S0),0.016,0.256,0.048,,,,0.063,,0.038,
SRXN1 (UniProt Q9BYN0),0.009,-0.295,0.09,-0.091,,0.01,-0.086,,0.076,-0.16
SUN2 (UniProt Q9UH99),-0.001,-0.094,0.063,0.044,-0.008,0.004,-0.008,0.05,0.077,-0.104

Target,log2 fold change [1],log2 fold change [2],log2 fold change [3],log2 fold change [4],log2 fold change [5],log2 fold change [6],log2 fold change [7],log2 fold change [8],log2 fold change [9],log2 fold change [10]
SLC27A1 (UniProt Q6PCB7),0.116,0.123,0.016,-0.099,0.05,,-0.084,0.112,0.062,0.06
TAOK3 (UniProt Q9H2K8),-0.051,-0.03,-0.008,-0.13,0.014,-0.08,0.011,0.057,0.023,0.01
SSR4 (UniProt P51571),-0.004,0.001,0.081,-0.054,0.06,-0.055,0.029,0.033,-0.019,-0.045
SRSF9 (UniProt Q13242),-0.11,0.058,-0.539,0.389,-0.142,0.4,,-0.048,0.26,-0.255
SLC35B1 isoform 2 (UniProt P78383),0.049,-0.053,-0.042,-0.535 (active),0.171,,0.075,0,-0.061,-0.043
SMARCE1 (UniProt Q969G3),-0.088,0.011,0.048,0.093,0.014,-0.087,0.091,0.135,0.052,0.048
SLC7A6OS (UniProt Q96CW6),0.047,-0.04,0.004,-0.133,0.047,-0.081,0.028,-0.049,0.214,0.077
TBC1D20 isoform 3 (UniProt Q96BZ9),0.039,-0.121,0.088,0.036,,-0.078,,,0.05,0.113
TANGO6 (UniProt Q9C0B7),0.006,-0.123,-0.022,0.366 (active),0.087,,-0.124,0.078,-0.004,-0.085
SLC35A1 (UniProt P78382),-0.017,0.056,0.044,-0.196,-0.005,,-0.036,0.074,-0.039,0.04
SULT1A1 (UniProt P50225),-0.019,0.065,0.065,-0.073,-0.101,-0.029,0.006,0.035,0.016,-0.018
SMARCA4 (UniProt P51532),0.216,0.01,0.036,0.188,0.065,0.042,,-0.064,0.085,-0.248
SMARCB1 (UniProt Q12824),0.024,-0.128,,0.284,0.241,0.49,0.252,0.097,0.049,
SPAST (UniProt Q9UBP0),0.002,-0.074,0.043,0.001,0.069,-0.025,-0.01,0.15,-0.078,-0.001
TBC1D5 isoform 2 (UniProt Q92609),0,-0.24,-0.003,0.084,-0.072,-0.255,0.007,0.142,-0.031,-0.268
SORT1 (UniProt Q99523),0.007,-0.742 (active),-0.019,-0.051,0.023,-0.069,-0.001,-0.066,-0.042,-0.032

# Reference: the supplement of paper PMC10849652
